Test results as given in PubChem BioAssay (NCATS).
Inconclusive results are not listed. The source made the active and inactive calls. Unless noted, the call rests on the fitted dose curve; in most records, active means well fitted curve in the direction sought with a large enough effect; inconclusive means small, poorly fitted or top-dose-only effect, or another doubt; inactive means no such curve, though single readings can be large; an effect the other way counts as inactive or inconclusive.

Experiments:
[1] = Quantitative High-Throughput drug screen in 47 multiple myeloma cell lines against the NCATS MIPE library collection: UTMC2_PLB cell viability assay (AID 1919868); details: CellTiter-Glo ATP luminescence, 48 h; viability (% of DMSO control): at 45.8 µM (top of the series) unless noted; further: nearly all actives have a fitted effect of over 55% in size;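 on viability (% of DMSO control): 100% = DMSO-only wells and 0% = media-only wells without cells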
In short: (§1)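 Plated at 500 cells per well, myeloma lines received MIPE 4.0 compounds by pin tool. Following 48 h culture at 37 °C, CellTiter-Glo luminescence gave viability relative to DMSO and media-only controls.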

[2] = Quantitative High-Throughput drug screen in 47 multiple myeloma cell lines against the NCATS MIPE library collection: KMS11_JCRBsus cell viability assay (AID 1919873); further: nearly all actives have a fitted effect of over 50% in size
In short: as §1

[3] = Quantitative High-Throughput drug screen in 47 multiple myeloma cell lines against the NCATS MIPE library collection: KMS28BM_JCRB cell viability assay (AID 1919874); further: nearly all actives have a fitted effect of over 35% in size
In short: as §1

[4] = qHTS drug screen for cell cycle checkpoint inhibitors in PARPi-resistant BRCA-mutant ovarian cancer cell lines. (AID 1963452; calls by dose curve); details: PEO1/OlaR viability, CellTiter-Glo luminescence, 96 h; for Z-AUC: stronger effect = lower value
In short: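 PEO1, PEO4 and PEO1/OlaR ovarian cancer cells, 600 per well, exposed 96 h at 37C to a dilution series. Viability read by CellTiter-Glo luminescence, normalized to DMSO and empty wells; activity summarized as Z-AUC.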

[5] = qHTS for identification of novel therapeutic agents for treatment of microphthalmiaassociated transcription factor (MiT) renal cell carcinoma (RCC) (AID 1963991; calls by dose curve); details: CellTiter-Glo, 48 h; for Potency: active = Z-AUC below -0.8 in all three lines; for z-score: stronger effect = lower value
In short: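 Three TFE3-fusion RCC lines (UOK109, UOK124, UOK145), 500 cells/well in complete medium, were treated with MIPE 4.0 compounds for 48 hours at 37 C. Viability was by CellTiter-Glo luminescence, normalized to DMSO (100%) and empty wells (0%); curves fitted over 11 concentrations.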

[6] = Quantitative High-Throughput drug screen in 47 multiple myeloma cell lines against the NCATS MIPE library collection: PE2_PLB cell viability assay (AID 1919869); further: nearly all actives have a fitted effect of over 35% in size
In short: as §1

[7] = Quantitative High-Throughput drug screen in 47 multiple myeloma cell lines against the NCATS MIPE library collection: PCM6_Riken cell viability assay (AID 1919870); further: nearly all actives have a fitted effect of over 30% in size
In short: as §1

[8] = Quantitative High-Throughput drug screen in 47 multiple myeloma cell lines against the NCATS MIPE library collection: RPMI8226_ATCC cell viability assay (AID 1919871); further: nearly all actives have a fitted effect of over 30% in size
In short: as §1

[9] = Quantitative High-Throughput drug screen in 47 multiple myeloma cell lines against the NCATS MIPE library collection: OPM2_DSMZ cell viability assay (AID 1919872); further: nearly all actives have a fitted effect of over 30% in size
In short: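 Approved and investigational drugs from MIPE 4.0 were added by pin tool to 500 cells per well. After 48 hours at 37C, ATP-based CellTiter-Glo luminescence indicated remaining viability.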

[10] = qHTS profiling for inhibitors of Plasmodium falciparum proliferation (AID 504749); further: nearly all actives have a fitted effect of over 60% in size;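 on activity, negative = inhibition: 0% = DMSO vehicle and full inhibition = artemisinin control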; details: P. falciparum in erythrocytes, SYBR Green DNA, 72 h, at 28.7 µM (top of the series)
In short: (§2)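 Three-day growth assay of blood-stage parasites in erythrocytes (0.3% parasitemia, 2.5% hematocrit) at 37 C, 5% CO2, quantified by SYBR Green DNA staining after overnight detergent lysis.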

3D7 = assay: as above; details: P. falciparum in erythrocytes, SYBR Green DNA, 72 h; series mostly up to 28.7 µM
In short: as §2

7G8 = assay: as above; details: P. falciparum in erythrocytes, SYBR Green DNA, 72 h; series mostly up to 28.7 µM
In short: as §2

AA1029 = assay: as above; details: P. falciparum in erythrocytes, SYBR Green DNA, 72 h; series mostly up to 28.7 µM
In short: as §2

AS120 = assay: as above; details: P. falciparum in erythrocytes, SYBR Green DNA, 72 h; series mostly up to 28.7 µM
In short: as §2

ATS95 = assay: as above; details: P. falciparum in erythrocytes, SYBR Green DNA, 72 h; series mostly up to 28.7 µM
In short: as §2

C2A = assay: as above; details: P. falciparum in erythrocytes, SYBR Green DNA, 72 h; series mostly up to 28.7 µM
In short: as §2

CP185 = assay: as above; details: P. falciparum in erythrocytes, SYBR Green DNA, 72 h; series mostly up to 28.7 µM
In short: as §2

CP191 = assay: as above; details: P. falciparum in erythrocytes, SYBR Green DNA, 72 h; series mostly up to 28.7 µM
In short: as §2

CP192 = assay: as above; details: P. falciparum in erythrocytes, SYBR Green DNA, 72 h; series mostly up to 28.7 µM
In short: as §2

ATS189 = assay: as above; details: P. falciparum in erythrocytes, SYBR Green DNA, 72 h; series mostly up to 28.7 µM
In short: as §2

[11] = measured here: PEO1 parental Z-AUC
[12] = TFE3-RCC UOK109 viability, measured here: UOK109 Z-AUC
[13] = TFE3-RCC viability, measured here: UOK124 Z-AUC
[14] = TFE3-RCC viability, measured here: UOK145 Z-AUC
Potency means the concentration at half of the fitted maximal effect.

CCn1nnc2c(N3CCOCC3)nc(-c3ccc(NC(=O)Nc4ccc(C(=O)N5CCN(C)CC5)cc4)cc3)nc21
Potency [1]: 5.3 nM (active) | Potency [2]: 23.5 nM (active) | Potency [3]: 4.2 nM (active) | Z-AUC [4]: -0.869 (inactive) | Z-AUC [4, 11]: -1.58 | Z-AUC ([4]; measured here: PEO4 Z-AUC): -1.65 | Potency ([5]; TFE3-RCC UOK109 viability): 526 nM (active) | z-score [5, 12]: -1.28 | z-score [5, 13]: -1.68 | z-score [5, 14]: -1.94

COc1ccc2c(OCc3nnc4ccc(-c5ccccc5)nn34)ccnc2c1
Potency [6]: 1870 nM (active) | Potency [7]: inactive | Potency [8]: inactive | Potency [9]: inactive | Potency [2]: inactive | Potency [3]: inactive | Z-AUC [4]: -0.0998 (inactive) | Z-AUC [4, 11]: 0.23 | Z-AUC ([4]; measured here: PEO4 Z-AUC): 0.516

CNC(=O)CN1CCC(Oc2cc3c(Nc4cccc(Cl)c4F)ncnc3cc2OC)CC1
Potency [1]: 33.2 nM (active) | Potency [7]: 23.5 nM (active) | Potency [9]: 83.3 nM (active) | Potency [3]: 18.7 nM (active) | Z-AUC [4]: 0.332 (inactive) | Z-AUC [4, 11]: 0.682 | Z-AUC ([4]; measured here: PEO4 Z-AUC): 0.199 | Potency ([5]; TFE3-RCC UOK109 viability): 1870 nM (active) | z-score [5, 12]: -2.86 | z-score [5, 13]: -2.18 | z-score [5, 14]: -1.75

Nc1nc(Nc2ccc(S(N)(=O)=O)cc2)nn1C(=O)c1c(F)cccc1F
Potency [6]: 3320 nM (active) | Potency [7]: 1870 nM (active) | Potency [8]: 18700 nM (active) | Potency [9]: 14800 nM (active) | Potency [2]: 7430 nM (active) | Potency [3]: 6620 nM (active) | Z-AUC [4]: 0.423 (inactive) | Z-AUC [4, 11]: -0.334 | Z-AUC ([4]; measured here: PEO4 Z-AUC): -0.463

CN(C)c1nc(Cc2ccc(NC(=O)c3ccc4ccccc4c3)cc2)nc(Cl)c1CC(=O)O
Potency [6]: inactive | Potency [7]: inactive | Potency [8]: inactive | Potency [9]: inactive | Potency [3]: inactive | z-score [5, 12]: 0.743 | z-score [5, 13]: 0.693 | z-score [5, 14]: 0.756

Cc1ccc(CN2CCNCC2)cc1NC(=O)CNc1ccc(F)c(F)c1
Potency [6]: inactive | Potency [7]: inactive | Potency [8]: inactive | Potency [9]: inactive | Z-AUC [4]: -0.297 (inactive) | Z-AUC [4, 11]: -0.179 | Z-AUC ([4]; measured here: PEO4 Z-AUC): -0.154

CCS(=O)(=O)c1cccc(-c2cc(C(=O)NC3CCN(C)CC3)c(C)c3[nH]c4ncc(C)cc4c23)c1
Potency [1]: 118 nM (active) | Potency [9]: 2640 nM (active) | Potency [3]: 833 nM (active)

Clc1cccc(-n2nnnc2NCc2ccccc2Oc2ccccn2)c1Cl
Potency [1]: inactive | Potency [7]: inactive | Potency [2]: inactive | Potency [3]: inactive | Z-AUC [4]: -0.248 (inactive) | Z-AUC [4, 11]: -0.502 | Z-AUC ([4]; measured here: PEO4 Z-AUC): 0.0945 | z-score [5, 12]: -0.1 | z-score [5, 13]: 0.284 | z-score [5, 14]: -0.372

O=C(Cc1ccc(-c2ccc(OCCN3CCOCC3)cc2)cn1)NCc1ccccc1
Potency [1]: 33.2 nM (active) | Potency [8]: 148 nM (active) | Potency [2]: 10.5 nM (active) | Potency [3]: 14.8 nM (active) | Z-AUC [4]: -0.749 (inactive) | Z-AUC [4, 11]: -0.848 | Z-AUC ([4]; measured here: PEO4 Z-AUC): -1.63 | Potency ([5]; TFE3-RCC UOK109 viability): 148 nM (active) | z-score [5, 12]: -1.65 | z-score [5, 13]: -2.5 | z-score [5, 14]: -1.24

CNC(=O)c1cc(Oc2ccc(NC(=O)Nc3cc(C(C)(C)C)nn3-c3ccc4ncccc4c3)c(F)c2)ccn1
Potency [1]: 4180 nM (active) | Potency [8]: 16600 nM (active) | Potency [9]: 18700 nM (active) | Potency [3]: 9350 nM (active) | Z-AUC [4]: 0.924 (inactive) | Z-AUC [4, 11]: 1.09 | Z-AUC ([4]; measured here: PEO4 Z-AUC): 1.19

CC(C)(O)c1cc2nc(-c3cnc(N)nc3)nc(N3CCOCC3)c2s1
Potency [6]: 105 nM (active) | Potency [8]: 46.9 nM (active) | Potency [9]: 187 nM (active) | Potency [2]: 18.7 nM (active) | Potency [3]: 66.2 nM (active) | Z-AUC [4]: -1.37 (inactive) | Z-AUC [4, 11]: -1.91 | Z-AUC ([4]; measured here: PEO4 Z-AUC): -1.8 | Potency ([5]; TFE3-RCC UOK109 viability): 33.2 nM (active) | z-score [5, 12]: -2.49 | z-score [5, 13]: -0.824 | z-score [5, 14]: -2.51

COc1cc(C(=O)NS(=O)(=O)c2ccccc2C)ccc1Cc1cn(C)c2ccc(NC(=O)OC3CCCC3)cc12
Potency [6]: 13200 nM (active) | Potency [7]: 13200 nM (active) | Potency [8]: 20900 nM (active) | Potency [3]: 16600 nM (active) | Z-AUC [4]: 1.83 (inactive) | Z-AUC [4, 11]: 1.16 | Z-AUC ([4]; measured here: PEO4 Z-AUC): 1.3 | activity, negative = inhibition ([10]; parasite line A): -4.29% (inactive) | Potency (3D7): inactive | Potency (7G8): 12600 nM (active) | Potency (AA1029): inactive | Potency (AS120): inactive | Potency (ATS95): inactive | Potency (C2A): inactive | Potency (CP185): inactive | Potency (CP191): inactive | Potency (CP192): inactive

O=C(NCCCNc1nc(Nc2cccc(NC(=O)N3CCCC3)c2)ncc1I)c1cccs1
Potency [6]: 1180 nM (active) | Potency [7]: 5260 nM (active) | Potency [9]: 16600 nM (active) | Z-AUC [4]: 1.15 (inactive) | Z-AUC [4, 11]: 1.02 | Z-AUC ([4]; measured here: PEO4 Z-AUC): 0.426

C=CC(=O)Nc1cccc(Oc2nc(Nc3ccc(N4CCN(C)CC4)cc3OC)ncc2Cl)c1
Potency [6]: 526 nM (active) | Potency [7]: 7430 nM (active) | Potency [2]: 13200 nM (active) | Potency [3]: 20900 nM (active) | Z-AUC [4]: -0.915 (inactive) | Z-AUC [4, 11]: -0.879 | Z-AUC ([4]; measured here: PEO4 Z-AUC): -0.954

CC=CC1=C(C(=O)O)N2C(=O)[C@H](NC(=O)[C@H](N)c3ccc(O)cc3)[C@@H]2SC1
Potency [6]: inactive | Potency [8]: inactive | Potency [2]: inactive | Potency [3]: inactive | activity, negative = inhibition ([10]; parasite line A): -3.61% (inactive) | activity, negative = inhibition ([10]; parasite line B): -5.72% (inactive) | Potency (3D7): inactive | Potency (7G8): inactive | Potency (AA1029): inactive | Potency (AS120): inactive | Potency (ATS189): inactive | Potency (ATS95): inactive | Potency (C2A): inactive | Potency (CP185): inactive | Potency (CP191): inactive | Potency (CP192): inactive

COc1cccc2nc(-c3cccs3)nc(NN3C(=O)C=C(C)C3=O)c12
Potency [6]: 418 nM (active) | Potency [7]: 41.8 nM (active) | Potency [2]: 8.3 nM (active) | Potency [3]: 33.2 nM (active) | Potency [4]: 4360 nM (active) | Z-AUC [4, 11]: -1.8 | Z-AUC ([4]; measured here: PEO4 Z-AUC): -2.06

Cc1nc(Nc2n[nH]c3c2CN(C(=O)N[C@H](CN(C)C)c2ccccc2)C3(C)C)c2sccc2n1
Potency [6]: 833 nM (active) | Potency [8]: 1320 nM (active) | Potency [9]: 3720 nM (active) | Potency [2]: 37.2 nM (active) | Potency [3]: 37.2 nM (active) | Z-AUC [4]: -0.766 (inactive) | Z-AUC [4, 11]: -0.524 | Z-AUC ([4]; measured here: PEO4 Z-AUC): -1.06

Nc1nc(NCCNc2ncc(-n3ccnc3)c(-c3ccc(Cl)cc3Cl)n2)ccc1[N+](=O)[O-]
Potency [6]: 3720 nM (active) | Potency [7]: 2350 nM (active) | Z-AUC [4]: 0.218 (inactive) | Z-AUC [4, 11]: 0.907 | Z-AUC ([4]; measured here: PEO4 Z-AUC): 0.221
